According to PMC7862700, “An all-to-all approach to the identification of sequence-specific readers for epigenetic DNA modifications on cytosine”:

Key:
Assay in all cases: DAPPL (digital affinity profiling via proximity ligation, sequencing); 10 mM Tris-HCl pH 7.5, 50 mM NaCl, 1 mM DTT, 4% glycerol, room temperature, 30 min; GST-TFs on glutathione beads, 16-mer random dsDNA library, 0.1% formaldehyde crosslink after washing; high values mean tight binding
FLI1 = target: T1, FLI1 (Homo sapiens, UniProt Q01543 1-452); conditions: protein: recombinant; tags: N-terminal GST; dsDNA, one strand shown
T1 sequence: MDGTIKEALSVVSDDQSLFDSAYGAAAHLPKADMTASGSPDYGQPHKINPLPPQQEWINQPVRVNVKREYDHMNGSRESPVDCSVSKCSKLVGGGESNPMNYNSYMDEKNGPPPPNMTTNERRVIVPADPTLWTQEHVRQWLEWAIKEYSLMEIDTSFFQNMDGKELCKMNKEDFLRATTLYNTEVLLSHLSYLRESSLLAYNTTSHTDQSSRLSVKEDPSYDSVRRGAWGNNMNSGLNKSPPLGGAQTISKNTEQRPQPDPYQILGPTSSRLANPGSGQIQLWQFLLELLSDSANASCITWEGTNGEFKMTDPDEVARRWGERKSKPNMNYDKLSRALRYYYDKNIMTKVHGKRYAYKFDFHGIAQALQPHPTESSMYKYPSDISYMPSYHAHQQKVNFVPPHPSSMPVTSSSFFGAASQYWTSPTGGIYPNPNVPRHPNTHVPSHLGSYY
Method in brief: (§1)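 After expression in yeast as GST fusions, human transcription factors were bound to glutathione beads, DNA-barcoded and mixed with a tag-only sample. The pools were incubated with 200 nmole of a 16-mer random double-stranded DNA library in Tris/NaCl/DTT/glycerol buffer (30 min, room temperature), washed and crosslinked with 0.1% formaldehyde. Proximity ligation with BsaI/T4 ligase ran for 1 h at 37 °C, before PCR amplification and sequencing on an Illumina NextSeq500. Binding signal is a hexamer's read frequency for a factor divided by its frequency for the tag-only sample.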

ELK1 = target: T2, ELK1 (Homo sapiens, UniProt P19419 1-428); conditions: protein: recombinant; tags: N-terminal GST; dsDNA, one strand shown
T2 sequence: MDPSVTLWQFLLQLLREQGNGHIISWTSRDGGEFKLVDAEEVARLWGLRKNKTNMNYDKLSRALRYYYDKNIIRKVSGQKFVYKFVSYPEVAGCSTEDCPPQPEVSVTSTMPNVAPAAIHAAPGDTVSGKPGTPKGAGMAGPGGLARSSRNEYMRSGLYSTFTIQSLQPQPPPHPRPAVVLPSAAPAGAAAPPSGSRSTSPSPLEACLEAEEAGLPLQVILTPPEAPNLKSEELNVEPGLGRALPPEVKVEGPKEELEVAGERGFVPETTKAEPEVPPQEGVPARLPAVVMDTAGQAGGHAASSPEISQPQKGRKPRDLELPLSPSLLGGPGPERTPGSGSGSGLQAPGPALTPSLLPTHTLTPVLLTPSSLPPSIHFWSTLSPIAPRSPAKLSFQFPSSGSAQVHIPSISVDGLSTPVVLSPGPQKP
Method in brief: as §1

GABPA = target: T3, GABPA (Homo sapiens, UniProt Q06546 1-454); conditions: protein: recombinant; tags: N-terminal GST; dsDNA, one strand shown
T3 sequence: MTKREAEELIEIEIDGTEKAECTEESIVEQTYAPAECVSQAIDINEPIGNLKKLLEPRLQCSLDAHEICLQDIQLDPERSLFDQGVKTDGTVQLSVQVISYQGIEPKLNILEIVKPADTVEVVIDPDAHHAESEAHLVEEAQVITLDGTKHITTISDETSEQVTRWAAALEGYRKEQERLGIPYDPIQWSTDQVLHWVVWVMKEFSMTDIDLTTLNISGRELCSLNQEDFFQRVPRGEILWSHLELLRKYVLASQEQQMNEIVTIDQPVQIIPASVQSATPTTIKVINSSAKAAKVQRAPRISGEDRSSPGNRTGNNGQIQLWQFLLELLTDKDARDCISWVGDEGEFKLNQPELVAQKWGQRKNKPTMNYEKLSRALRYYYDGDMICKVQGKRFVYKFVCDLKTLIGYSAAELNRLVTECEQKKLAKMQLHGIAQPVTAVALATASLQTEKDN
Method in brief: as §1

ERG = target: T4, ERG (Homo sapiens, UniProt P11308 1-479); conditions: protein: recombinant; tags: N-terminal GST; dsDNA, one strand shown
T4 sequence: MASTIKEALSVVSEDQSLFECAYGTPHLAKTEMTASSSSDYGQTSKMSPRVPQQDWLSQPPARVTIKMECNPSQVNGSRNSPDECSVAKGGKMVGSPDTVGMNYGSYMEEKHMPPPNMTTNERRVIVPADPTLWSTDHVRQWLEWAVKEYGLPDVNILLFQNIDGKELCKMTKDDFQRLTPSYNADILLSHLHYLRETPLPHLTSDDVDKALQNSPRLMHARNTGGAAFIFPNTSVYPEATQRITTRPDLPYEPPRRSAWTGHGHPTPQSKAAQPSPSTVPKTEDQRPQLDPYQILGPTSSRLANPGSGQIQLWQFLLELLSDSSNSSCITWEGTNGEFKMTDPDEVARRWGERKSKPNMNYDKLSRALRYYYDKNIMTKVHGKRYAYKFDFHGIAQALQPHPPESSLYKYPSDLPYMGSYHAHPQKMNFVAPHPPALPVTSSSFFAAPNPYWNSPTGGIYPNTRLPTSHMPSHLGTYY
Method in brief: as §1

ELF1 = ELF1 (Homo sapiens, UniProt P32519 1-619); conditions: protein: recombinant; tags: N-terminal GST; dsDNA, one strand shown
ELF1, sequence (P32519 whole entry): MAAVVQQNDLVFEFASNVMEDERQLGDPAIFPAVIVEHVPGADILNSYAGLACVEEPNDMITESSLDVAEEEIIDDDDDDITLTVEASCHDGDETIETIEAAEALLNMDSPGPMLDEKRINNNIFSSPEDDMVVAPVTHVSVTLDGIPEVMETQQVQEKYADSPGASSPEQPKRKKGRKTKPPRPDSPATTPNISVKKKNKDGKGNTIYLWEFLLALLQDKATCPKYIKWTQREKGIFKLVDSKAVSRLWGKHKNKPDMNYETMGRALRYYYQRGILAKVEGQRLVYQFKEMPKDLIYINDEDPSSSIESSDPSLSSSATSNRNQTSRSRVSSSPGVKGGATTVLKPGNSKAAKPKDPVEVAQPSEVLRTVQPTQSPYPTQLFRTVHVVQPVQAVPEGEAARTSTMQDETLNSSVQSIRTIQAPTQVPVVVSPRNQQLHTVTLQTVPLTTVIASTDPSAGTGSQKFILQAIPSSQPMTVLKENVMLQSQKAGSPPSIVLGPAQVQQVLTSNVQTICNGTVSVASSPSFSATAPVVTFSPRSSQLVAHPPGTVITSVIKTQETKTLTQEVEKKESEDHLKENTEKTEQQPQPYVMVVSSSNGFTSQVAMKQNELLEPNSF
Method in brief: as §1

EHF = target: T5, EHF (Homo sapiens, UniProt Q9NZC4 1-300); conditions: protein: recombinant; tags: N-terminal GST; dsDNA, one strand shown
T5 sequence: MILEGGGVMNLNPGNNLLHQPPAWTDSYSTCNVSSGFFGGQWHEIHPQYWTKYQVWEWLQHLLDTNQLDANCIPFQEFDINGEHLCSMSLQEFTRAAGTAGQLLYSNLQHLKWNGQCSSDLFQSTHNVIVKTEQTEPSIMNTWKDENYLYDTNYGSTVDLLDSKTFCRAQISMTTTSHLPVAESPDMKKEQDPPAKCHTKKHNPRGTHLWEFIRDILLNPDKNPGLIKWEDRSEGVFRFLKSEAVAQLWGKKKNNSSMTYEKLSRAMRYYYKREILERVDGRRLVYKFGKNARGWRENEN
Method in brief: as §1

SPI1 = SPI1 (Homo sapiens, UniProt P17947 1-270); conditions: protein: recombinant; tags: N-terminal GST; dsDNA, one strand shown
Method in brief: as §1

SPIB = SPIB (Homo sapiens, UniProt Q01892 1-262); conditions: protein: recombinant; tags: N-terminal GST; dsDNA, one strand shown
SPIB, sequence (Q01892 whole entry): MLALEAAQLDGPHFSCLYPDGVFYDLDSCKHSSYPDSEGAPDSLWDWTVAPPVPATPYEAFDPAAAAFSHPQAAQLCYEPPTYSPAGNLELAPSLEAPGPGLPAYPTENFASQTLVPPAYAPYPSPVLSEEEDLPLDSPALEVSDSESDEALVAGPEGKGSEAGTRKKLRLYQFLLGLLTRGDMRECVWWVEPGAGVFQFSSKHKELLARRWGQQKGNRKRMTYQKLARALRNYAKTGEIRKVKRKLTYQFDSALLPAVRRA
Method in brief: as §1

ELK3 = target: T6, ELK3 (Homo sapiens, UniProt P41970 1-407); conditions: protein: recombinant; tags: N-terminal GST; dsDNA, one strand shown
T6 sequence: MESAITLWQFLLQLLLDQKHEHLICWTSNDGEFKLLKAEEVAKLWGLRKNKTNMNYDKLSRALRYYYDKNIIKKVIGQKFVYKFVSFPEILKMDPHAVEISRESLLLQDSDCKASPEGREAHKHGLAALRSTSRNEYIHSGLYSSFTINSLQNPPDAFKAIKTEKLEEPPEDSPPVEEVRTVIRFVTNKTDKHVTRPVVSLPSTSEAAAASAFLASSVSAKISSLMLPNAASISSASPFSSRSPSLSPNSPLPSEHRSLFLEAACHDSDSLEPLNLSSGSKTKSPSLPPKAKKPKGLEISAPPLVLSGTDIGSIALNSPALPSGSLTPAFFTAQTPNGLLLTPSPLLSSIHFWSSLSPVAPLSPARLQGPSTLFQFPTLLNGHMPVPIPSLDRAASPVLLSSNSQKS
Method in brief: as §1

FEV = target: T7, FEV (Homo sapiens, UniProt Q99581 1-238); conditions: protein: recombinant; tags: N-terminal GST; dsDNA, one strand shown
T7 sequence: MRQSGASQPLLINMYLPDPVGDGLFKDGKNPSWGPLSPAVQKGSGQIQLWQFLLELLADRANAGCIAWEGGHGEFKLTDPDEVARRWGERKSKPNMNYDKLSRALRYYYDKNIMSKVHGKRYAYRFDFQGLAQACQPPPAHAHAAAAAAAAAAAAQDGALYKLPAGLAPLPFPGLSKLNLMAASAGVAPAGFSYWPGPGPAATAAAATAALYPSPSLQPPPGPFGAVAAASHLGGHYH
Method in brief: as §1

ETV5 = ETV5 (Homo sapiens, UniProt P41161 1-510); conditions: protein: recombinant; tags: N-terminal GST; dsDNA, one strand shown
ETV5, sequence (P41161 whole entry): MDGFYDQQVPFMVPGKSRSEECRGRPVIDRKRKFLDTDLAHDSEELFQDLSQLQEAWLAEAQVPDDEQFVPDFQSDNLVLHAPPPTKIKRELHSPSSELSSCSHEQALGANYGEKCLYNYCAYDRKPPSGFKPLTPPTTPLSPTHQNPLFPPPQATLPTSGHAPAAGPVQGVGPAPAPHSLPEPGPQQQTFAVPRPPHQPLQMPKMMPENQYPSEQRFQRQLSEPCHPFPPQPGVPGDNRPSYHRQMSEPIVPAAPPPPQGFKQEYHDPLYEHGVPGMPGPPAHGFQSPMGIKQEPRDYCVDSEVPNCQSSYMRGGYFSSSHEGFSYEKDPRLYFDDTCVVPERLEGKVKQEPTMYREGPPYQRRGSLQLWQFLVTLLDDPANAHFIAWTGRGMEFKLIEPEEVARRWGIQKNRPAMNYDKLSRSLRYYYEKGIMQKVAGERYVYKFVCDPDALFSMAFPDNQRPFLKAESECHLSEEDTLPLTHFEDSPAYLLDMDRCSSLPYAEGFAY
Method in brief: as §1

HSF1 = HSF1 (Homo sapiens, UniProt Q00613 1-529); conditions: protein: recombinant; tags: N-terminal GST; chain copies: 3; dsDNA, one strand shown
HSF1, sequence (Q00613 whole entry): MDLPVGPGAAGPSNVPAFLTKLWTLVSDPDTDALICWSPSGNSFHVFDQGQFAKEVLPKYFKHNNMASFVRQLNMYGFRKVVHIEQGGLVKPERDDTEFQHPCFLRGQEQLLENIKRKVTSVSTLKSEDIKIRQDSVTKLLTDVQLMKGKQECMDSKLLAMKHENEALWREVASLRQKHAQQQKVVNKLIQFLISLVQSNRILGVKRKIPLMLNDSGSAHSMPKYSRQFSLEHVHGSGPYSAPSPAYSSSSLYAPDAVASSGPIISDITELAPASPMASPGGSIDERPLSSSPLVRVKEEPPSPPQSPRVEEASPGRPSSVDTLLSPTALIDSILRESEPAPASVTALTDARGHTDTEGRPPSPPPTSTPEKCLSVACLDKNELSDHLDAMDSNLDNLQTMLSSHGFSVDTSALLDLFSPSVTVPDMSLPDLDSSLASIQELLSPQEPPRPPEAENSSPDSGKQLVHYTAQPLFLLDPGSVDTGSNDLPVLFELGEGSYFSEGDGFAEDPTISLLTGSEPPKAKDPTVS
Method in brief: as §1

SPIC = target: T8, SPIC (Homo sapiens, UniProt Q8N5J4 1-248); conditions: protein: recombinant; tags: N-terminal GST; dsDNA, one strand shown
T8 sequence: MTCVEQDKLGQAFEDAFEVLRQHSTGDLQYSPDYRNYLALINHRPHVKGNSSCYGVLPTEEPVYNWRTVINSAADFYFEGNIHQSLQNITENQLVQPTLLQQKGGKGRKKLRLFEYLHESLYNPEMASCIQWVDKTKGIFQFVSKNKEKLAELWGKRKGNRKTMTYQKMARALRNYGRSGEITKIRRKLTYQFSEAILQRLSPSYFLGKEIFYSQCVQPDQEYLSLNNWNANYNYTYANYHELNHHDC
Method in brief: as §1

ELF4 = ELF4 (Homo sapiens, UniProt Q99607 1-663); conditions: protein: recombinant; tags: N-terminal GST; dsDNA, one strand shown
ELF4, sequence (Q99607 whole entry): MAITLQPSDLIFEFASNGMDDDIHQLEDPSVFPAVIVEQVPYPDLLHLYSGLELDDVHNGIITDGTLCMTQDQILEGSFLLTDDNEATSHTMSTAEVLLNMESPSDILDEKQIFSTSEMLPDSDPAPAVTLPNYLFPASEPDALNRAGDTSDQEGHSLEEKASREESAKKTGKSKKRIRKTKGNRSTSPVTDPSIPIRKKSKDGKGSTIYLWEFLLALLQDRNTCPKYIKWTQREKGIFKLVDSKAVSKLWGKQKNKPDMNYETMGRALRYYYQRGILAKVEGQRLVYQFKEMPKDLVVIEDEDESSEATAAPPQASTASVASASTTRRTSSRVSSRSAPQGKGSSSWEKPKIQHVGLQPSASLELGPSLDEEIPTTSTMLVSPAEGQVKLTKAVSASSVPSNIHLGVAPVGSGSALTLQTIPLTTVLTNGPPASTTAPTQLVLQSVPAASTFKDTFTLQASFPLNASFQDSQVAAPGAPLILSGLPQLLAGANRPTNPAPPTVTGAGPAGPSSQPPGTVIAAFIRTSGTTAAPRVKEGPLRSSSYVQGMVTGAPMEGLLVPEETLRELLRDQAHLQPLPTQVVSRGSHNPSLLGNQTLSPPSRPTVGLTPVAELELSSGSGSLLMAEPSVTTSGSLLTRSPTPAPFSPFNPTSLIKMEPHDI
Method in brief: as §1

ELK4 = target: T9, ELK4 (Homo sapiens, UniProt P28324-2 1-405); conditions: protein: recombinant; tags: N-terminal GST; dsDNA, one strand shown
T9 sequence: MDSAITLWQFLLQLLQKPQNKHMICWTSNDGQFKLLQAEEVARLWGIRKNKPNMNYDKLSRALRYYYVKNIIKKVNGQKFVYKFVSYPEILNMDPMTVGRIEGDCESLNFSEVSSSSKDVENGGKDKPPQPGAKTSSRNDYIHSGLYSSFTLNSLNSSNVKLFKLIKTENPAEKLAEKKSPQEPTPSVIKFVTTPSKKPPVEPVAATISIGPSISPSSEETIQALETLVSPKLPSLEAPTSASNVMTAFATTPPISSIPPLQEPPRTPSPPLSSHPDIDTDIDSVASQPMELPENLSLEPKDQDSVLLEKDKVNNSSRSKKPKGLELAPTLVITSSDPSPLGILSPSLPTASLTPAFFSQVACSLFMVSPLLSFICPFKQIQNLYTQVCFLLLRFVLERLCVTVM
Method in brief: as §1

ETV2 = target: T10, ETV2 (Homo sapiens, UniProt O00321 1-342); conditions: protein: recombinant; tags: N-terminal GST; dsDNA, one strand shown
T10 sequence: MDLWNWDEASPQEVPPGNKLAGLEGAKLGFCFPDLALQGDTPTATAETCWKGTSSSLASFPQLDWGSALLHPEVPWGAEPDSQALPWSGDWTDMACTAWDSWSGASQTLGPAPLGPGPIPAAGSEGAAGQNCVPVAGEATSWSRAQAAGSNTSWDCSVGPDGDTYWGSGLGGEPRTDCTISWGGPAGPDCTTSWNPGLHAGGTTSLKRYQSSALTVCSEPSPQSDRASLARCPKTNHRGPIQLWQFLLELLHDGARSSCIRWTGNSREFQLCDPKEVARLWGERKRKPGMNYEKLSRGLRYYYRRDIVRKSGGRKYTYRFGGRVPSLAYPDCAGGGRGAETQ
Method in brief: as §1

ELF3 = target: T11, ELF3 (Homo sapiens, UniProt P78545 1-371); conditions: protein: recombinant; tags: N-terminal GST; dsDNA, one strand shown
T11 sequence: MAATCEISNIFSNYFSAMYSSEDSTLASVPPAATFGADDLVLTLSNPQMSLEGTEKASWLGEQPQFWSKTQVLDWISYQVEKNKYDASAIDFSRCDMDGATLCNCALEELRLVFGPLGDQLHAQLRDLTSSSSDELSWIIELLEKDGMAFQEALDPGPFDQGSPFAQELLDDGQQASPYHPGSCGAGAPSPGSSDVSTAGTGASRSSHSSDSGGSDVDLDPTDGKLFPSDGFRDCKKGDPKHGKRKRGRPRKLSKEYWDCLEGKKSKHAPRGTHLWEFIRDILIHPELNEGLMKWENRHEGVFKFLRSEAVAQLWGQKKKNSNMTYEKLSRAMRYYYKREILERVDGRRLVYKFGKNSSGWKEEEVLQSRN
Method in brief: as §1

CRX = CRX (Homo sapiens, UniProt O43186 1-299); conditions: protein: recombinant; tags: N-terminal GST; dsDNA, one strand shown
CRX, sequence (O43186 whole entry): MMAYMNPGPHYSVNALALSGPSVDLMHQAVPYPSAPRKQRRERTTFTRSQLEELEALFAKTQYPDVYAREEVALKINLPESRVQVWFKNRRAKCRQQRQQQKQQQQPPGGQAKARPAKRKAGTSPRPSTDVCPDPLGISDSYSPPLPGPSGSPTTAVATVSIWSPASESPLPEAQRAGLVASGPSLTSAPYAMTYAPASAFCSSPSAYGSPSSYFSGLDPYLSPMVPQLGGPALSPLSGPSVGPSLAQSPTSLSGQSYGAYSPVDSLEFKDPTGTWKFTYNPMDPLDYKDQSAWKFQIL
Method in brief: as §1

ETV1 = ETV1 (Homo sapiens, UniProt P50549 1-477); conditions: protein: recombinant; tags: N-terminal GST; dsDNA, one strand shown
ETV1, sequence (P50549 whole entry): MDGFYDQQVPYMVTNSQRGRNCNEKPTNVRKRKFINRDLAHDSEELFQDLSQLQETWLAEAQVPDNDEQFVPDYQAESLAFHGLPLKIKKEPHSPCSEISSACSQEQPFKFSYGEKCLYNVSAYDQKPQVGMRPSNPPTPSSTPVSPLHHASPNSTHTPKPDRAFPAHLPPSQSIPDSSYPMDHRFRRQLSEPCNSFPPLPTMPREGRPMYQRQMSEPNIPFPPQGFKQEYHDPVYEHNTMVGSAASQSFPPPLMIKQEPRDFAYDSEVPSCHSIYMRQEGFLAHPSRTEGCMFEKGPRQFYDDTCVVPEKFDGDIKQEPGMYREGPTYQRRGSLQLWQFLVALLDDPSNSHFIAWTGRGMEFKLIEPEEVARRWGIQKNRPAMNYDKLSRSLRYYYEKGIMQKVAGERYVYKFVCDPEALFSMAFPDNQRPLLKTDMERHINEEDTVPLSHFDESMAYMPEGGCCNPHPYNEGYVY
Method in brief: as §1

CTTCGC
binding signal (FLI1): 1.43 fold enrichment (6-mer frequency, TF over GST control)
binding signal (ELK1): 1.56 fold enrichment (6-mer frequency, TF over GST control)
binding signal (GABPA): 1.5 fold enrichment (6-mer frequency, TF over GST control)
binding signal (ERG): 1.53 fold enrichment (6-mer frequency, TF over GST control)
binding signal (ELF1): 1.46 fold enrichment (6-mer frequency, TF over GST control)
binding signal (EHF): 1.32 fold enrichment (6-mer frequency, TF over GST control)
binding signal (SPI1): 1.42 fold enrichment (6-mer frequency, TF over GST control)
binding signal (SPIB): 1.6 fold enrichment (6-mer frequency, TF over GST control)
binding signal (ELK3): 1.7 fold enrichment (6-mer frequency, TF over GST control)
binding signal (FEV): 1.41 fold enrichment (6-mer frequency, TF over GST control)
binding signal (ETV5): 1.31 fold enrichment (6-mer frequency, TF over GST control)
binding signal (HSF1): 1.63 fold enrichment (6-mer frequency, TF over GST control)
binding signal (SPIC): 1.18 fold enrichment (6-mer frequency, TF over GST control)
binding signal (ELF4): 1.45 fold enrichment (6-mer frequency, TF over GST control)
binding signal (ELK4): 1.32 fold enrichment (6-mer frequency, TF over GST control)
binding signal (ETV2): 1.62 fold enrichment (6-mer frequency, TF over GST control)
binding signal (ELF3): 1.37 fold enrichment (6-mer frequency, TF over GST control)
binding signal (CRX): 1.24 fold enrichment (6-mer frequency, TF over GST control)
binding signal (ETV1): 1.52 fold enrichment (6-mer frequency, TF over GST control)
